Test results published in PubChem BioAssay (NCI).
Compounds without any hit were thinned out: in the full panel of roughly 83,000, 20% have a hit.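 Growth was measured after 48 h exposure to one concentration of compound in 96-well plates. Values under 10 count as active.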 Unmarked numbers belong to inactive results. The source made the active and inactive calls.

How the values were obtained:
Experiment in all cases: NCI-60 one-dose screen, 48 h (100 = growth as untreated, 0 = no growth, -100 = all killed)
Details in all cases: 10 µM unless noted
[1] = system: T-47D breast
[2] = system: BT-549 breast
[3] = system: MDA-MB-435 melanoma
[4] = system: SW-620 colon
[5] = system: MCF7 breast
[6] = system: HCT-116 colon
[7] = system: HCC-2998 colon
[8] = system: KM12 colon

Row | SMILES | growth [1] | growth [2] | growth [3] | growth [4] | growth [5] | growth [6] | growth [7] | growth [8]
1 | Cc1nn(-c2ccccc2)c2ncnc(N/N=C/c3ccccc3O)c12 | 15.6% | 25.6% | 16.3% | 26.2% | 9.62% (active) | 20.9% | 52% | 16.7%
2 | CCOC(=O)C(=O)/C(=C\c1ccc(Cl)cc1)C(=O)N1C(=S)NC(=O)C1CC(C)C (centres undefined) | 98.2% | 108% | 98.6% | 104% | 92% | 99.3% | 101% | 98.8%
3 | CC1(C)[C@@H](O)CC[C@]2(C)[C@H]3CC[C@@H]4[C@H]5[C@H](C(=O)/C=C\c6ccncc6)CC[C@]5(O)CC[C@@]4(C)[C@]3(C)CC[C@@H]12 | 68.7% | 68.2% | 14.9% | 26.5% | 24.6% | 14.9% | 77.9% | 39.2%
4 | O=C(Cn1cc(-c2ccccc2)nn1)Nc1nc(-c2ccc(Cl)cc2)cs1 | 95% | 98.1% | 95.7% | 108% | 87% | 108% | 105% | 108%
5 | CNCc1cccc2c1OCCCCCCC(C)(O)CC(C)(C)S(=O)(=O)c1ccc(cc1)-c1cnc(N)c(n1)C(=O)N2 (centres undefined) | 56.1% | 27.9% | -85.6% (active) | 5.13% (active) | -58.1% (active) | -82.3% (active) | -6.01% (active) | -68.1% (active)
6 | Cn1ccnc1C(=O)/C=C/c1ccc(NC(=O)c2c(F)c(F)c(F)c(F)c2F)cc1 | 103% | 98.2% | 107% | 105% | 70.8% | 101% | 125% | 105%
7 | Cc1nn(-c2ccccc2)c2ncnc(N/N=C/c3ccccc3)c12 | 75% | 97.4% | 96.9% | 107% | 80.4% | 98.1% | 115% | 80.9%
8 | CC(=O)N1C(=S)NC(=O)C1CC(C)C (centres undefined) | 100% | 115% | 103% | 102% | 97.7% | 106% | 108% | 101%
9 | NC(N)=Nc1ccc(Oc2cccc(Oc3ccc(Cl)c(C(F)(F)F)c3)c2)cn1 | 8.88% (active) | 73.9% | -86.8% (active) | -76.7% (active) | -70.6% (active) | -91.5% (active) | -80.6% (active) | -89.6% (active)
10 | O=C1CCC(N2C(=O)c3ccc(NS(=O)(=O)c4ccccc4OC(F)(F)F)cc3C2=O)C(=O)N1 (centres undefined) | 16.2% | 14.8% | 64.4% | 20.2% | 44.5% | 96.8% | 11% | 40.6%
11 | COc1cc(-c2nc3sccn3c2-c2ccnc(S(C)(=O)=O)n2)ccc1F | 97.9% | 92.2% | 91.5% | 99% | 84.1% | 103% | 100% | 102%
12 | O=C1[C@@H]2Cc3c([nH]c4ccccc34)[C@H](c3c(Cl)cccc3Cl)N2C(=O)CN1C1CCN(CC2CCCCC2)CC1 | 61% | 63.2% | 73.6% | 10.2% | 18.4% | 4.3% (active) | 73.4% | 68.7%
13 | Cc1ccc(NC(=S)NNC(=S)Nc2ccc(C)cc2)cc1 | 101% | 92.9% | 102% | 108% | 91.1% | 106% | 110% | 101%
14 | O=C(O)c1ccc(-n2cc(CNc3cccc(Cl)c3)c(-c3ccc(F)cc3)n2)cc1 | 92.1% | 108% | 102% | 110% | 70% | 89.2% | 105% | 94.2%
15 | O=C(Nc1ccc(Br)cc1)Nc1nc2ccc([N+](=O)[O-])cc2s1 | -19% (active) | -21.5% (active) | -9.22% (active) | 3.15% (active) | 1.05% (active) | 2.73% (active) | 1.25% (active) | 0.616% (active)
16 | NC(N)=Nc1ccc(Oc2cccc(Nc3ccc(Cl)c(C(F)(F)F)c3)c2)cc1 | 35.3% | 77% | 32.3% | 30.2% | 11.3% | 27.5% | 20.3% | 7.04% (active)
17 | c1cc(-c2nc3ccc4[nH]ncc4c3c3c2CCCC3)[nH]n1 | 73.8% | 31.2% | 10.5% | 25% | 40% | 25.6% | 78.9% | 24%
18 | CCCSc1nc(Nc2ccc(/C(C)=N\NC(N)=S)cc2)c(C#N)c(-c2ccccc2)n1 | 63.4% | 88.5% | 87.5% | 84.1% | 47.9% | 49% | 89.5% | 54.9%
19 | O=S(=O)(NCCCNc1nccc(-c2[nH]c(-c3ccccc3)nc2-c2ccc(Cl)c(O)c2)n1)c1cccc(F)c1 | 49.9% | 59.7% | 21.5% | 92.5% | 55.3% | 35.4% | 101% | 60.5%
20 | Cc1ccc(C2=Nn3c(nnc3-c3ccccc3)SC2)cc1 | 29.2% | 22.5% | -22.2% (active) | 13.3% | 16.4% | 17.7% | 39.9% | 36.4%
21 | CNC(=O)c1cc(Oc2ccc3nc(NC(=O)c4cccc(OC(F)(F)F)c4)sc3c2)ccn1 | 63.1% | 137% | 79% | 103% | 77.6% | 75.5% | 108% | 85.6%
22 | COCCNc1ccc2ncc(C#Cc3cncc(C(=O)Nc4ccc(CN5CCN(C)CC5)c(C(F)(F)F)c4)c3)n2n1 | -7.3% (active) | -36.7% (active) | -24.8% (active) | -54.1% (active) | -30.7% (active) | -66.9% (active) | -23.6% (active) | -9.09% (active)
23 | COc1ccc(C(=O)CSc2nc3c(c(Nc4ccc(S(N)(=O)=O)cc4)n2)CCCC3)cc1 | 71.3% | 127% | 103% | 86.4% | 97.8% | 93% | 97.6% | 73.7%
24 | Cc1c(F)cc(C(N)=O)cc1NCC(=O)Nc1ccc([N+](=O)[O-])cc1 | 102% | 98% | 99.8% | 92.9% | 87.1% | 99.9% | 105% | 98.6%
25 | Brc1ccccc1/C=N/Nc1nc(N/N=C/c2ccccc2Br)nc(N2CCOCC2)n1 | 79% | 107% | 97.7% | 96.7% | 85.2% | 97.5% | 70.9% | 89.1%
26 | COc1ccccc1N1CCN(C2=CC(=O)C(C)=C(C)C2=O)CC1 | 91.1% | 104% | 106% | 105% | 83.5% | 106% | 110% | 105%
27 | O=C(CNc1nc(-c2cccc([N+](=O)[O-])c2)cs1)Nc1cccc([N+](=O)[O-])c1 | -5.2% (active) | 15.2% | -15.5% (active) | 1.81% (active) | -1.07% (active) | -8.55% (active) | -55.9% (active) | 4.12% (active)
28 | Nc1cc(F)ccc1NC(=O)c1ccc(NC(=O)C/C=C/c2cccnc2)cc1 | 22.7% | 26.1% | 28% | 17.6% | 33% | 9.59% (active) | 52.8% | 41.5%
